Rows were chosen to be rich in hits. Some 19% of all compounds tested hit in one or more screens of this group.
Pf growth 96h = inhibits malaria parasite growth, 96 h. P. falciparum luciferase reporter growth, 96 h. 320,000 tested, 6.9% active. Potency, µM (titrated, usually from 28.7 µM), for inactives: at the highest dose activity change, negative = inhibition, hits mostly inhibitors; further: potency means the concentration at half of the fitted maximal effect; on the % scale 0 is the no-effect control and ±100 the full control effect
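Plates of compound plus infected erythrocytes (2% hematocrit, 0.05% parasitemia final) incubate 96 hours, 37 C, 5% CO2. Detection reagent added; reduced luminescence from the parasites' luciferase reporter flags inhibition.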
Pf growth 48h = inhibits P. falciparum growth in the first generation, 48 h | Potency, µM (series often up to 28.7 µM), for inactives: at the top dose activity change, negative = inhibition, actives largely listed as inhibitors | 310,000 tested, 5.9% active | AID 504832 | P. falciparum luciferase growth in erythrocytes, 48 h; further: potency means the concentration at half of the fitted maximal effect; on the % scale 0 is the no-effect control and ±100 the full control effect
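Luciferase-expressing parasites in RBCs, 2% Hct / 0.1% parasitemia final; RPMI 1640 + 0.5% Albumax; 37 C, 5% CO2, one generation; luminescence read-out, lower signal = inhibition.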
MARV entry inh = inhibitors of Marburg virus binding or cell entry | Marburg virus pseudotyped entry inhibition, cell reporter | Potency, µM (doses to about 37.8 µM), for inactives: at the highest dose activity change, negative = inhibition, actives largely listed as inhibitors | 300,000 tested, 1.8% active | AID 540276; calls by dose curve; tested in HEK293 cells; further: potency means the concentration at half of the fitted maximal effect; on the % scale 0 is the no-effect control and ±100 the full control effect
Shiga inhibitor = inhibitors of Shiga toxin in Vero cells. Vero cells, Shiga toxin protein synthesis inhibition reporter. inhibition, % at 38.7 µM. 290,000 tested, 9.2% active. AID 2315; in the data active means inhibition mostly above about 28%, no sharp cut-off; inactive means mostly below about 43%; further: 0% is about no effect
CHX counter = counter-screen for Shiga toxin inhibitors: cycloheximide protein synthesis inhibition | cell reporter, cycloheximide protein synthesis inhibition counterscreen | max response, % | 300,000 tested, 12% active | AID 2314; in the data active means max response mostly above about 13%, no sharp cut-off; inactive means mostly below about 14%; further: read at 38.3 µM for the half of the compounds with a filed dose; 0% is about no effect
LASV entry inh = blocks Lassa virus binding to or entry into cells; Lassa virus pseudotype entry inhibition, cell reporter; Potency, µM (doses to about 37.9 µM), without a hit: at the highest dose activity change, negative = inhibition, usual class: inhibitors; 300,000 tested, 1.2% active; AID 540256; calls by dose curve; tested in HEK293 cells; further: potency means the concentration at half of the fitted maximal effect; on the % scale 0 is the no-effect control and ±100 the full control effect; nearly all actives have a fitted effect of over 50% in size
* marks the source's active call; other numbers are inactive results; i = inactive; u = inconclusive; x = no result shown; + = active, no number; ! = a repeat was not active; [ ] = another dose, or the depositor's remark. Unless noted, the call rests on the fitted dose curve; in most records, active means well fitted inhibition curve with a large enough effect; inconclusive means small, poorly fitted or top-dose-only effect, or another doubt; inactive means no such curve, though single readings can be large or run the other way.

SMILES	Pf growth 96h	Pf growth 48h	MARV entry inh	Shiga inhibitor	CHX counter	LASV entry inh
CN(N)C(=S)Nc1ccc(F)cc1	4%	1%	u	-6	12	20%[46.1 µM]
O=C(COc1ccccc1Cl)Nc1ccccc1C(=O)N1CCOCC1	u	15%	22%	29	18*	-7%
COc1ccc2cc(C(=O)NCCc3ccccc3)[nH]c2c1	66%	0%	x	35	22*	x
O=C(CN1C(=O)COc2ccccc21)NCCCN1CCOCC1	2%	10%	-15%[46.1 µM]	-11	10	1%[46.1 µM]
O=c1nc(N/N=C/c2c[nH]c3ccccc23)cn[nH]1	0.41µM*	193%	8.9µM*	45*	40*	u
CC(C)n1cc(CN2CCCC(C(=O)Nc3cccc(-c4cc5ccccc5[nH]4)c3)C2)cn1 (stereo not drawn)	9%	u	u	-6	-4	7.1µM*
Cc1ccc2cc(CCNC(=O)C3CCCCC3)c(=O)[nH]c2c1C	u	2%	x	-8	-1	x
CCC1OC(=O)C(C)C(OC2C[C@@](C)(OC)C(O)C(C)O2)C(C)C(O[C@@H]2OC(C)CC(N(C)C)C2O)[C@](C)(O)CC(C)C(=NOCOCCOC)C(C)C(O)[C@]1(C)O (stereo partly drawn)	7.4µM*	u	x	x	x	x
Cc1ccc(NC(=O)C2CC(=O)OC23CCOC(C)(C)C3)cc1 (stereo not drawn)	-20%	x	1%	-11	-4	15%
O=C(Nc1cccc(S(=O)(=O)N2CCCCC2)c1)C1CC(=O)N(Cc2ccccc2)C1 (stereo not drawn)	u	13µM*	x	x	x	x
Cc1cc(C)nc(NC(=O)/C=C/c2ccc(Cl)cc2Cl)c1	68%	49%	u	81*	41*	-32%
CC1CCN(S(=O)(=O)c2cccc(C(=O)Nc3ccccc3)c2)CC1	2.6µM*	u	-27%[46.1 µM]	-10	-2	0%
COCCn1c(C)cc(C(=O)CSc2nnc3ccccn23)c1C	17%	x	x	-8	13	x
Cc1coc2c(C)c3oc(=O)c(CCC(=O)NCCCn4ccnc4)c(C)c3cc12	u	10µM*	x	2	-1	x
OCc1cc(C(O)CNCCCCCCOCCCCc2ccccc2)ccc1O (stereo not drawn)	12µM*	13µM*	11µM*!	2	0	u
COc1ccccc1-c1cc(C(=O)NC2CCN(C)CC2)c2ccc(Cl)c(C)c2n1	u	9.3µM*	u	13	-3	u
COc1ccccc1C(=O)N1CCN(c2cccc(C(F)(F)F)c2)CC1	-26%	-18%	u	-29	13	u
C=CCNC(=O)c1ccc(Cl)cc1Cl	x	5%	9%[46.1 µM]	10	-1	-3%
COc1ccc(N2CCN(C(=O)CSc3nnc4c(C)cc5c(C)cc(C)cc5n34)CC2)cc1	-4%	2.9µM*	u	-8	-1	u
O=C(NC(=O)c1ccccc1)Nc1ccccc1	151%	29%	2.8µM*	51*	42*	u
COc1cc(C(=O)N2CCC(NC(=O)C(Cc3ccc(C)cc3)NC(C)=O)CC2)cc(OC)c1OC (stereo not drawn)	5.9µM*	-4%	23%	14	-1	-1%
Cc1c(CCC(=O)NCCCn2ccnc2)c(=O)oc2c(C)c3occ(C(C)(C)C)c3cc12	9.3µM*	u	u	-11	-8	u
c1ccc(CSc2nnc(-c3ccccn3)n2-c2ccccc2)cc1	x	0%	-17%	-7	1	-14%
O=[N+]([O-])c1cccc(/C=N/NC2=NCCCCC2)c1	u	u	7%	62*	36*	u
COc1cccc(-c2nn(Cc3ccccc3)cc2C(=O)O)c1	10%	-1%	17%[46.1 µM]	25	3	4%
SMILES	Pf growth 96h	Pf growth 48h	MARV entry inh	Shiga inhibitor	CHX counter	LASV entry inh
O=c1[nH]nc(SCc2ccccc2)c(=O)[nH]1	71%	0%	-19%	-15	1	8%
CC(=O)NC(=S)Nc1ccc(NC(=O)c2cccs2)cc1	0%	u	u	32*	28*	u
COc1ccc(C2CC(c3ccc(Cl)cc3)Nc3nc(NC(=O)c4ccco4)nn32)cc1 (stereo not drawn)	13%	9.3µM*	u	8	-3	u
COc1cc(C=C2C(=O)c3ccccc3C2=O)cc(OC)c1OC	-13%	19%	u	34	9	-5%[46.1 µM]
Cc1cccc(C(C)C)c1NC(=O)c1ccc(COc2ccc3c(C)cc(=O)oc3c2)cc1	9.3µM*	u	-19%[46.1 µM]	-10	-2	u
COc1ccc(C)cc1NC(=O)CSc1nnc(COc2ccccc2)n1Cc1ccco1	10µM*	u	u	-21	1	-6%
C/C(=N\NC(=O)c1nn(C)c(C)c1Br)c1ccc(NC(=O)c2ccccc2F)cc1	23%	43%	-1%	+	18*	28%
C=CCOc1ccc(-c2nc3c(c(=O)[nH]c(=O)n3CCC)n2CCCC)cc1	7%	0%	1%[46.1 µM]	4	-1	u
CSCCC(NC(=O)c1ccccc1Br)C(=O)NNC(=O)c1csc(N2CCOCC2)n1 (stereo not drawn)	-2%	-15%	5%[46.1 µM]	x	x	26%
COc1cc(OC)cc(C(=O)N[C@H](C(=O)Nc2nc3ccc(S(C)(=O)=O)cc3s2)C(C)C)c1	u	4.7µM*	11%[46.1 µM]	-1	11	14%[46.1 µM]
O=C1c2ccccc2C(=O)N1CCSc1nc2ccccc2c(=O)n1CCCN1CCOCC1	u	-4%	14%[46.1 µM]	-5	9	13%
CCOC(=O)c1c(NC(=O)C2=C(C)NC(=S)NC2c2ccc(F)cc2)sc(C)c1C (stereo not drawn)	u	u	-40%	20	1	u
Cc1cccc(C)c1OCC(=O)Nc1ccc(N2CCOCC2)cc1	1.5µM*	u	x	24	1	x
COc1ccc(/C(N)=N/OC(=O)C2CCCCC2)cc1OC	26%	39%	x	78*	50*	x
Fc1ccccc1N1CCN(C2CCCN(Cc3cccc(C(F)(F)F)c3)C2)CC1 (stereo not drawn)	u	13%	u	-4	2	-28%[46.1 µM]
CCOC(=O)N1CCN(C(=O)c2nc3ccccc3s2)CC1	u	64%	u	73*	34*	0%
COc1ccc(S(=O)(=O)Nc2c(O)c3ccccc3oc2=O)cc1	1%	-11%	6%[46.1 µM]	69*	15*	6%[46.1 µM]
Cc1cccc(Cc2nnc(CCC(=O)NCc3ccncc3C)o2)c1	u	u	2%[46.1 µM]	35	31*	9%
Cn1c(CO)cnc1SCc1ccc(F)cc1	0%	i	9%[46.1 µM]	50*	17*	5%[46.1 µM]
O=C(CN(CC1CCCO1)C(=O)CNS(=O)(=O)c1ccc(Cl)cc1)NCc1ccc(F)cc1 (stereo not drawn)	-9%	-4%	-6%[46.1 µM]	-15	-5	-5%
O=C(CCCOc1ccccc1)Nc1ccncc1	1%	10%	7%	33	6	-4%
Cc1ccc(S(=O)(=O)Nc2ccccc2F)cc1C(=O)NNC(=O)c1ccccc1O	6%	-3%	-19%[46.1 µM]	x	x	u

Compound activity deposited in PubChem by National Center for Advancing Translational Sciences (NCATS).
